TEAD-YAP inh: TEAD-YAP interaction inhibition | HEK-TIYL cells, TEAD-Gal4/YAP UAS-luciferase luminescence | inhibition, % at 9.12 µM | hit rate 1.4% among 640,000; in the data active = inhibition above about 32%;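 note: 0% = median of test compound wells and 100% = reference inhibitor wells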
GPR151 activ: activates the human receptor GPR151. PathHunter beta-arrestin GPR151 cells, luminescence. activation, % at 11.2 µM. hit rate 1% among 650,000; in the data active = activation above about 4.9%;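 note: 0% = median of compound wells and 100% = cells with positive control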
Target sequence (Q8TDV0 whole entry, looked up): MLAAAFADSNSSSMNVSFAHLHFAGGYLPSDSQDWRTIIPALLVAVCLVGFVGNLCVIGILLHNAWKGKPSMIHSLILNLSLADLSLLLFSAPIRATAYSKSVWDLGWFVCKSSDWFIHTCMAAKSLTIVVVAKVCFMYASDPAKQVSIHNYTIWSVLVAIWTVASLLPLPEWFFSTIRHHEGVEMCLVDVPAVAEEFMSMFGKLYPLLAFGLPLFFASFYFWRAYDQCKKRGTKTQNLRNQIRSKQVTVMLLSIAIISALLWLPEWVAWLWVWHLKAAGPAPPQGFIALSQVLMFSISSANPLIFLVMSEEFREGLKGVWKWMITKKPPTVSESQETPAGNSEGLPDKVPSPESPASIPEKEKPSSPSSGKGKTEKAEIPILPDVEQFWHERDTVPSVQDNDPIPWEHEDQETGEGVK
FBW7 activator: activators of human E3 ligase FBW7. normalized activity (activation), % at 26.1 µM. hit rate 0.13% among 650,000. Q969H0. AlphaScreen FBW7–phospho-cyclin E peptide binding, activator screen; in the data active = normalized activity above about 1.9%;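 note: purified mutant Fbw7 with reduced substrate affinity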
MITF primary: blocks human microphthalmia-associated transcription factor | O75030 | AlphaScreen MITF homodimerization, bead proximity signal | inhibition, % at 2.6 µM | hit rate 0.91% among 650,000; in the data active = inhibition above about 50%;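 note: 0% = vehicle wells with protein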
MITF inh conf: confirmation of human MITF inhibitors; AlphaScreen MITF homodimerization, biotin/His-MITF beads; inhibition, % at 2.6 µM; hit rate 16% among 4,700; shares compounds with MITF primary;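 active = inhibition above a cutoff derived from the DMSO control wells, cut at about 28% in these data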;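 note: 0% = MITF dimer wells with DMSO only; inhibitors lower the bead chemiluminescence by keeping MITF from dimerizing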
AlphaScreen DR: optically interferes with AlphaScreen signal in dose response; hit rate 6% among 480; AlphaScreen optical interference counterscreen, cell-free; IC50, µM; shares compounds with MITF primary; AID 1259373; call rule not given here
AlphaScreen intf2: optically interferes with AlphaScreen signal; LysRS AlphaScreen counterscreen, signal interference, triplicate; hit rate 7.6% among 4,700; inhibition, % at 2.6 µM; AID 1259376; shares compounds with MITF primary;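 active = inhibition above a cutoff derived from the DMSO control wells, cut at about 30% in these data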
* marks the source's active call; other numbers are inactive results; i = inactive; . = no result shown. In the library only some 3.4% were active in any assay of this set; here they are far more common.

SMILES | TEAD-YAP inh | GPR151 activ | FBW7 activator | MITF primary | MITF inh conf | AlphaScreen intf2 | others
O=C(CCCc1ccccc1)Nc1ccccc1 | -60 | 0 | 0 | 12 | . | .
COc1ccc(CN2C[C@@H]3C[C@@H](c4ccccc4C)N4CCC[C@@]34C2=O)cc1 | -6 | -2 | 0 | 4 | . | .
COC(=O)c1ccc(NC(=O)C(C)(C)C)cc1 | -40 | -1 | 0 | -1 | . | .
CCOc1ccc(C2=NC(c3cc(Br)ccc3F)NC(c3cc(Cl)ccc3O)C2)cc1 (stereo unspecified) | 2 | 3 | 0 | 14 | . | .
O=C(CN1CCCC1)Nc1c2c(nc3ccccc13)N(c1ccccc1)CC2 | 4 | 0 | 0 | 72* | 4 | 8
CN(CCc1ccccn1)Cc1ccc([N+](=O)[O-])cc1 | -6 | 0 | 0 | 75* | 0 | 6
O=C(CN1C(=O)c2ccccc2C1=O)NCC1COc2ccccc2O1 (stereo unspecified) | -1 | -2 | 0 | 1 | . | .
COC(=O)c1ccc(C(=O)OC)c(NC(=O)c2ccc(OC)c([N+](=O)[O-])c2)c1 | -1 | 1 | 1 | 24 | . | .
CCOc1ccc(C(c2c(C)[nH]n(-c3ccccc3)c2=O)c2c(C)[nH]n(-c3ccccc3)c2=O)c(OCC)c1 | -6 | 0 | 0 | -1 | . | .
Cc1ccc(-c2nn3c(N)c(C=C4C=CC(=O)C=C4)c(=O)nc3s2)cc1 | -48 | -2 | 0 | 8 | . | .
CCN(CC)CCN(C)Cc1ccc(F)cc1F | 7 | 0 | 0 | 57* | -2 | -6
C=CCc1ccc(OCCN(C)C)c(OC)c1 | -1 | 1 | -1 | 82* | 2 | 15
O=[N+]([O-])c1ccc(CSCCc2ccccn2)cc1 | -52 | 0 | 0 | 70* | 12 | 22
COc1cc(OC)cc(C(=O)NCc2ccc(S(N)(=O)=O)cc2)c1 | 6 | -2 | 0 | 21 | . | .
C/C(N)=C(/C#N)C(=O)CSc1nnc(-c2cc(-c3cccs3)nc3ccccc23)o1 | 5 | 1 | 0 | -2 | . | .
CCc1ccccc1NC(=O)c1ccc(SCc2ccc(OC)cc2)c([N+](=O)[O-])c1 | 1 | -1 | 0 | -5 | . | .
COc1ccc2nc(Nc3nc4ccc(OC)cc4s3)sc2c1 | -2 | 0 | 0 | -6 | . | .
CC1=CN2C(=N)/C(=C/c3cc(C)n(-c4ccccc4F)c3C)C(=O)N=C2S1 | -21 | 1 | 0 | 6 | . | .
COc1ccc(CCNCC(=O)Nc2ccccc2N2CCCCC2)cc1 | -4 | 0 | 0 | 61* | 9 | 16
Cn1c(SCc2ccccc2)nnc1C1CCCN(Cc2ccccn2)C1 (stereo unspecified) | -3 | 0 | 0 | 61* | 36* | 93*
CCCS(=O)(=O)N1CCN(Cc2ccc3c(c2)OCO3)CC1 | -6 | -1 | 0 | 53* | 10 | 18
Cc1cccc(N2CCN(C(=O)/C=C\C(=O)O)CC2)c1C | 0 | -2 | 0 | 69* | 54* | 10 | AlphaScreen DR=>6.5
COCC(=O)NCCNc1nc2c(c(=O)n(C)c(=O)n2C)n1Cc1cc(C)ccc1C | 6 | 0 | 0 | 77* | 1 | 9
COc1cc(-c2ccc(NC(=O)C3CCCO3)c(OC)c2)ccc1NC(=O)C1CCCO1 (stereo unspecified) | -7 | 4 | 0 | -4 | . | .
COc1cccc(CN2CCN(Cc3ccc(OC)c(OC)c3OC)CC2)c1 | 6 | 0 | 0 | 66* | 3 | 14
SMILES | TEAD-YAP inh | GPR151 activ | FBW7 activator | MITF primary | MITF inh conf | AlphaScreen intf2 | others
COc1ccc(CCN2COc3c(cc(Cl)c4cccnc34)C2)cc1OC | 39* | 0 | -1 | 68* | 94* | 100*
O=C(CNCCCN1CCOCC1)Nc1ccccc1N1CCCCCC1 | 1 | 1 | 0 | 71* | 5 | 16
COc1ccc(-n2nnc3c(N4CCN(C(=O)CC5CCCCC5)CC4)ncnc32)cc1 | -3 | 2 | 0 | 1 | . | .
CC(C)(C)CC(C)(C)NC(=O)c1cccc([N+](=O)[O-])c1 | 2 | -2 | 1 | 70* | 2 | 10
Cn1ncc(Cl)c1C(=O)Nc1ccc(Cl)c(Cl)c1 | -24 | 0 | 0 | -5 | . | .
COc1ccc(Cl)cc1C(=O)NCCCN1CCN(c2ccccc2)CC1 | -3 | 3 | 0 | 6 | . | .
COc1ccc([N+](=O)[O-])cc1Nc1cnn(C23CC4CC(CC(C4)C2)C3)c(=O)c1Cl | -6 | -1 | 1 | 51* | 5 | 13
OCC1(CC2CCCCO2)CCN(Cc2cc3c(cc2Cl)OCO3)CC1 (stereo unspecified) | 12 | 0 | 0 | -2 | . | .
COc1ccc(C(=O)NCCN2CCOCC2)c(OC)c1 | 0 | -1 | 0 | 53* | 1 | -1
COc1ccc(S(=O)(=O)CCC(=O)Nc2nc3ccc(OC)cc3s2)cc1 | -19 | 1 | 0 | 54* | 28* | -4
COc1cccc(CN2CCN(C(=O)c3cccc(OC)c3OC)CC2)c1 | 5 | 0 | 0 | 54* | 9 | 7
COc1ccc(OC)c(/C=C/C(=O)NCCN2CCC(N(C)C3CCCCC3C)CC2)c1 (stereo unspecified) | 2 | -1 | 0 | 52* | -1 | 14
CN1CCN(C(=O)c2ccc(-c3nc(N)c4ncn(-c5ccccc5)c4n3)cc2)CC1 | -3 | -1 | 0 | 12 | . | .
CC1CC(C)(C)Cc2c1sc(NC(=O)c1ccco1)c2C#N (stereo unspecified) | -38 | 1 | 0 | 84* | -2 | -8
O=C(O)c1coc(CNC(=O)c2cocc2C(=O)O)c1 | 9 | 0 | 0 | 64* | 50* | 14 | AlphaScreen DR=>6.5
COc1ccc(CCNCC(=O)Nc2ccccc2N2CCOCC2)cc1 | -6 | 1 | 0 | 60* | 10 | 12
O=C(CN1CCc2nc(N3CCCC3)[nH]c(=O)c2C1)NC(c1ccccc1)c1ccccc1 | -5 | 0 | 0 | 16 | . | .
CC(C)(C)n1ncc2c(=O)n(Cc3cccc(F)c3)cnc21 | 7 | 1 | 0 | 54* | 14 | 18
CCCCNc1ncnc2c1cnn2-c1ccc(Cl)cc1 | -54 | 1 | 0 | 0 | . | .
O=S(=O)(NCc1cn2ccccc2n1)c1ccc(Oc2ccccc2)cc1 | 16 | -1 | 0 | -8 | . | .
Cn1cccc1CN1CCN(C2CCCC2)CC1 | -12 | 4 | 0 | 70* | 11 | 25
Cc1cccc(CN2CCc3nc(N4CCCC4)[nH]c(=O)c3C2)c1 | 0 | 1 | 0 | -3 | . | .
COc1ccc(CCNCCN2CCOCC2)cc1 | -6 | -1 | 0 | 84* | 8 | 6
Cc1cccc(NC2(C(F)(F)F)N=C3SCCN3C2=O)n1 (stereo unspecified) | -7 | -1 | 0 | 80* | 8 | 10
O=C(Cc1ccccc1)N1CCC(N2CCCC2)CC1 | 12 | -1 | 0 | 7 | . | .

High-throughput results deposited in PubChem by The Scripps Research Institute Molecular Screening Center.
